# Source: PubChem BioAssay AID720584 (National Center for Advancing Translational Sciences (NCATS), 2013)
# Some of the results follow. Results filed as inconclusive are left out. Active and inactive are the calls of the source. Calls follow the shape of the dose curve; as a rule, active = well fitted inhibition curve with a large enough effect; inconclusive = small, poorly fitted or top-dose-only effect; inactive = flat fitted curve, though single readings scatter.
# System: Trypanosoma brucei pyruvate kinase (TbPYK)
# Experiment: qHTS of Trypanosoma Brucei Inhibitors: Orthogonal Assay for Cherry-picked Compounds; also: nearly all actives have a fitted effect of over 75% in size
# Details: recombinant TbPYK, ADP-Glo luminescence, 60 min
# Source text: Members of the Trypanosomatidae family of parasitic protozoans cause a spectrum of diseases throughout the tropical and subtropical world. Sleeping sickness, caused by two subspecies of Trypanosoma brucei, is endemic to areas of sub-Saharan Africa, while Chagas' disease, a manifestation of Trypanosoma cruzi infection, is prevalent throughout Central and South America. In addition, many species of Leishmania are responsible for a range of cutaneous and visceral diseases, causing ulcers, destructive lesions and kalaazar, a lethal infection of the viscera. These diseases cause severe public health and economic burdens on populations that are often already caught in a tragic cycle of poverty, poor nutrition and disease. Collectively, parasites of the trypanosomatid family infect 30 million people worldwide (~500 million live in endemic areas), and account for ~130K deaths annually. Existing treatments have developed little in the past 50 years, and suffer from toxicity, poor efficacy and resistance; the goal of this project is to develop lead drugs that will be suitable for entry into pre-clinical trials. […] Glycolysis in axenically cultured T. cruzi, representing the intracellular pathogenic stage, is also essential for these parasites. {Engel, 1987} This project aims to discover and optimize selective inhibitors of the glycolytic enzyme pyruvate kinase (PYK) from Trypanosoma brucei, the parasite that causes sleeping sickness. […] While the primary qHTS provides a luminescence-based detection of TbPyK by measuring ATP production, the orthogonal assay will measure the amount of ADP substrate remaining. […]
# Briefly, 2 uL of substrate/TbPYK buffer (all columns but column 4) are dispensed into Greiner white solid-bottom 1536-well assay plates. […] ADP-Glo reagent II is then added (5 uL), followed by a 10 minute room temperature incubation, before being transferred to a ViewLux high-throughput CCD imager (PerkinElmer), wherein single end-point measurements of luminescence are acquired using a clear filter. […]
# Potency is read from the fitted curve at half-maximal effect.
row,Compound,Potency
1,O=C1NC(=O)N(c2ccccc2)C(=O)/C1=C/c1ccc([N+](=O)[O-])s1,14.1 µM (active)
2,Cc1ccc2c(c1)=C/C(=C\c1c(O)[nH]c(=O)[nH]c1=O)C(=O)N=2,25.1 µM (active)
3,COc1ccc(N2C(=O)/C(=C/c3ccco3)C(=O)NC2=S)cc1,6.31 µM (active)
